# Reference: PubChem BioAssay AID1159580 (chemical genetic matrix, 2015)
# Out of some 5,500 compounds screened, about 2,000 (36%) were called active. Another 18% or so got no clear call; they are omitted. The list shows a part of the results. Unmarked numbers belong to inactive results. Cut-off read from the data, not from the text of the source: active = normalized growth mostly below about 0.91 (no sharp cut-off); inconclusive = no clear call, values can overlap the other calls; inactive = mostly above about 0.92.
# Assay: chemical genetic growth profiling, strain panel (AID 1159580);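 note: tested at 20 µM; growth read once vehicle control cultures reached saturation at 30 °C; 1 = growth at the plate median or of vehicle wells; lower values mean less growth of the strain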
# Conditions: growth OD
smiles,measurement,setting,value
COc1cc(O)c2c(=O)cc(-c3ccc(O)cc3)oc2c1,normalized growth,"S. cerevisiae deletion strains, locus YBR021W, strain FUR4, hits give low values",1.02
same,normalized growth,"S. cerevisiae deletion strains, locus YBR229C, strain ROT2, hits give low values",1
same,normalized growth,"S. cerevisiae deletion strains, locus YCL029C, strain bik1, hits give low values",1
same,normalized growth,"S. cerevisiae deletion strains, locus YDL035C, strain GPR1, hits give low values",1
same,normalized growth,"S. cerevisiae deletion strains, locus YDL074C, strain BRE1, hits give low values",1.01
same,normalized growth,"S. cerevisiae deletion strains, locus YDL101C, strain DUN1, hits give low values",1.02
same,normalized growth,"S. cerevisiae deletion strains, locus YDL185W, strain tfp1, hits give low values",1.02
same,normalized growth,"S. cerevisiae deletion strains, locus YDL192W, strain arf1, hits give low values",1.05
same,normalized growth,"S. cerevisiae deletion strains, locus YDR101C, strain arx1, hits give low values",1.03
same,normalized growth,"S. cerevisiae deletion strains, locus YDR162C, strain NBP2, hits give low values",1.06
same,normalized growth,"S. cerevisiae deletion strains, locus YDR318W, strain mcm21, hits give low values",1.02
same,normalized growth,"S. cerevisiae deletion strains, locus YDR388W, hits give low values",0.994
same,normalized growth,"S. cerevisiae deletion strains, locus YDR502C, strain sam2, hits give low values",1
same,normalized growth,"S. cerevisiae deletion strains, locus YEL061C, strain CIN8, hits give low values",1
same,normalized growth,"S. cerevisiae deletion strains, locus YER110C, hits give low values",1.02
same,normalized growth,"S. cerevisiae deletion strains, locus YER155C, strain BEM2, hits give low values",1.04
same,normalized growth,"S. cerevisiae deletion strains, locus YER167W, strain BCK2, hits give low values",1.02
same,normalized growth,"S. cerevisiae deletion strains, locus YGL078C, strain dbp3, hits give low values",1.03
same,normalized growth,"S. cerevisiae deletion strains, locus YGL086W, strain mad1, hits give low values",1
same,normalized growth,"S. cerevisiae deletion strains, locus YGL248W, strain PDE1, hits give low values",1.02
same,normalized growth,"S. cerevisiae deletion strains, locus YGR135W, strain pre9, hits give low values",1.04
same,normalized growth,"S. cerevisiae deletion strains, locus YGR252W, strain gcn5, hits give low values",0.949
same,normalized growth,"S. cerevisiae deletion strains, locus YHR030C, strain SLT2, hits give low values",1.01
same,normalized growth,"S. cerevisiae deletion strains, locus YHR079C, strain IRE1 (second series), hits give low values",1.01
same,normalized growth,"S. cerevisiae deletion strains, locus YHR094C, strain hxt1, hits give low values",0.996
same,normalized growth,"S. cerevisiae deletion strains, locus YHR129C, strain ARP1, hits give low values",1.01
same,normalized growth,"S. cerevisiae deletion strains, locus YHR200W, strain rpn10, hits give low values",1.07
same,normalized growth,"S. cerevisiae deletion strains, locus YIL066C, strain RNR3, hits give low values",1.02
same,normalized growth,"S. cerevisiae deletion strains, locus YIL073C, strain SPO22, hits give low values",1.02
same,normalized growth,"S. cerevisiae deletion strains, locus YIL125W, strain kgd1, hits give low values",1.02
same,normalized growth,"S. cerevisiae deletion strains, locus YIR030C, strain dcg1, hits give low values",1.08 [resistant] (active)
same,normalized growth,"S. cerevisiae deletion strains, locus YJL095W, strain BCK1, hits give low values",1.05
same,normalized growth,"S. cerevisiae deletion strains, locus YJL134W, strain LCB3, hits give low values",0.997
same,normalized growth,"S. cerevisiae deletion strains, locus YJL168C, strain set2, hits give low values",1
same,normalized growth,"S. cerevisiae deletion strains, locus YJL187C, strain SWE1 (second series), hits give low values",1.02
same,normalized growth,"S. cerevisiae deletion strains, locus YJR043C, strain POL32, hits give low values",1
same,normalized growth,"S. cerevisiae deletion strains, locus YJR075W, strain HOC1, hits give low values",1
same,normalized growth,"S. cerevisiae deletion strains, locus YKL009W, strain mrt4, hits give low values",0.981
same,normalized growth,"S. cerevisiae deletion strains, locus YKL068W, hits give low values",1
same,normalized growth,"S. cerevisiae deletion strains, locus YKL085W, strain MDH1 (second series), hits give low values",0.994
same,normalized growth,"S. cerevisiae deletion strains, locus YKL085W, strain MDH1, hits give low values",0.994
same,normalized growth,"S. cerevisiae deletion strains, locus YKR001C, strain vps1, hits give low values",1.01
same,normalized growth,"S. cerevisiae deletion strains, locus YLR039C, strain RIC1, hits give low values",1.07
same,normalized growth,"S. cerevisiae deletion strains, locus YLR058C, strain SHM2, hits give low values",1.01
same,normalized growth,"S. cerevisiae deletion strains, locus YLR102C, strain apc9, hits give low values",1.04
same,normalized growth,"S. cerevisiae deletion strains, locus YLR262C, strain YPT6, hits give low values",1.07
same,normalized growth,"S. cerevisiae deletion strains, locus YLR268W, strain sec22, hits give low values",1.01
same,normalized growth,"S. cerevisiae deletion strains, locus YLR330W, strain CHS5, hits give low values",0.997
same,normalized growth,"S. cerevisiae deletion strains, locus YLR342W, strain FKS1 (second series), hits give low values",1.01
same,normalized growth,"S. cerevisiae deletion strains, locus YLR371W, strain rom2, hits give low values",1.03
same,normalized growth,"S. cerevisiae deletion strains, locus YLR418C, strain cdc73, hits give low values",0.998
same,normalized growth,"S. cerevisiae deletion strains, locus YML016C, strain PPZ1, hits give low values",0.994
same,normalized growth,"S. cerevisiae deletion strains, locus YML032C, strain rad52, hits give low values",0.996
same,normalized growth,"S. cerevisiae deletion strains, locus YML124C, strain tub3, hits give low values",1.02
same,normalized growth,"S. cerevisiae deletion strains, locus YMR078C, strain ctf18, hits give low values",1.02
same,normalized growth,"S. cerevisiae deletion strains, locus YMR223W, strain ubp8, hits give low values",1.04
same,normalized growth,"S. cerevisiae deletion strains, locus YMR307W, strain GAS1, hits give low values",0.907
same,normalized growth,"S. cerevisiae deletion strains, locus YNL067W, strain RPL9B, hits give low values",1.03
same,normalized growth,"S. cerevisiae deletion strains, locus YNL233W, strain BNI4, hits give low values",1.02
same,normalized growth,"S. cerevisiae deletion strains, locus YNL250W, strain rad50, hits give low values",1.02
same,normalized growth,"S. cerevisiae deletion strains, locus YNL271C, strain bni1, hits give low values",1.04
same,normalized growth,"S. cerevisiae deletion strains, locus YNL298W, strain CLA4, hits give low values",0.963
same,normalized growth,"S. cerevisiae deletion strains, locus YNL307C, strain MCK1, hits give low values",0.994
same,normalized growth,"S. cerevisiae deletion strains, locus YNR052C, strain pop2, hits give low values",1.01
same,normalized growth,"S. cerevisiae deletion strains, locus YOL006C, strain TOP1, hits give low values",1.04
same,normalized growth,"S. cerevisiae deletion strains, locus YOL012C, strain htz1",0.814
same,normalized growth,"S. cerevisiae deletion strains, locus YOL147C, strain pex11, hits give low values",1.02
same,normalized growth,"S. cerevisiae deletion strains, locus YOR061W, strain CKA2, hits give low values",1
same,normalized growth,"S. cerevisiae deletion strains, locus YOR069W, strain VPS5, hits give low values",0.999
same,normalized growth,"S. cerevisiae deletion strains, locus YOR136W, strain idh2, hits give low values",0.993
same,normalized growth,"S. cerevisiae deletion strains, locus YOR144C, strain elg1, hits give low values",1.04
same,normalized growth,"S. cerevisiae deletion strains, locus YOR184W, strain ser1, hits give low values",1.07
same,normalized growth,"S. cerevisiae deletion strains, locus YOR316C, strain cot1, hits give low values",1.02
same,normalized growth,"S. cerevisiae deletion strains, locus YPL055C, strain LGE1, hits give low values",1.02
same,normalized growth,"S. cerevisiae deletion strains, locus YPR119W, strain clb2, hits give low values",1.01
same,normalized growth,"S. cerevisiae deletion strains, locus YPR141C, strain kar3, hits give low values",1.08
same,normalized growth,"S. cerevisiae deletion strains, locus YPR163C, strain tif3, hits give low values",0.996
same,normalized growth,"S. cerevisiae deletion strains, locus YPR167C, strain met16, hits give low values",1.02
same,normalized growth,"S. cerevisiae deletion strains, strain wtn01, hits give low values",1.02
same,normalized growth,"S. cerevisiae strains, strain wild type, hits give low values",1.01
